Source: PubChem BioAssay (National Center for Advancing Translational Sciences (NCATS))
Hits are enriched below; roughly 19% of the tested compounds scored in any of these assays.
IL1B secr inh – qHTS for Inhibitors of Inflammasome Signaling: IL-1-beta AlphaLISA Primary Screen; hit rate 4.7% among 360,000; activity change, % at 57.5 µM; THP-1 LPS/ATP IL-1B secretion, AlphaLISA, 16 h; stronger effect = lower value; in the data active = activity change below about -50%; inconclusive = mostly about -30% to -49%; note: % is set by controls: 0 for no effect and ±100 for the full control effect
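Secreted IL-1B measured by AlphaLISA bead assay after 16 h compound exposure of THP-1 cells; compounds (final up to 57.5 uM) added 1 h before LPS (250 ng/mL) and ATP (1.25 mM) stimulation; lower signal means less secretion.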
DT40 TDP1 CPT – qHTS for Inhibitors of human tyrosyl-DNA phosphodiesterase 1 (TDP1): qHTS in cells in presence of CPT; chicken DT40 Tdp1-/-;hTDP1 cells + 20 nM CPT, ATP luminescence, 48 h; Potency, µM (top dose mostly 46.2 µM), inactives show top-dose activity change, negative = growth inhibition, actives largely listed as inhibitors; hit rate 12% among 420,000; AID 686979, 2013; note: potency is the fitted concentration of half-maximal effect; % is set by controls: 0 for no effect and ±100 for the full control effect; nearly all actives have a fitted effect of over 55% in size
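Chicken DT40 Tdp1-/- cells stably complemented with human TDP1 were seeded at 400 cells/well in medium containing 20 nM camptothecin, exposed to pin-transferred compounds, and grown at 37 °C for at least 48 hr. Viability was read as ATP luminescence.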
DT40 TDP1 no CPT – qHTS for Inhibitors of human tyrosyl-DNA phosphodiesterase 1 (TDP1): qHTS in cells in absence of CPT | DT40 Tdp1-/- hTDP1 cells, no CPT, ATP luminescence, 48 h | hit rate 15% among 420,000 | AID 686978, 2013 | Potency, µM (titrated, usually from 46.2 µM), without a hit: at the top dose activity change, negative = growth inhibition, most hits filed as inhibitors; note: potency is the fitted concentration of half-maximal effect; % is set by controls: 0 for no effect and ±100 for the full control effect; nearly all actives have a fitted effect of over 55% in size
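Chicken DT40 Tdp1-/- cells complemented with human TDP1, screened without camptothecin (DMSO vehicle only), 400 cells/well. Compounds pin-transferred, cells incubated at 37 °C for at least 48 hr. Growth read as ATP-dependent luminescence (CellTiter-Glo, 30 min at RT).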
TGFb SMAD3 inh – qHTS for Inhibitors of TGF-b; HepG2 CAGA-GFP TGF-b/SMAD3 reporter, GFP fluorescence, 18 h; TGF-beta stimulated, 500 pg/mL final; hit rate 1.2% among 410,000; Potency, µM (series often up to 46.1 µM), without a hit: at the highest dose activity, negative = inhibition, most hits filed as inhibitors; AID 588855, 2011; note: potency is the fitted concentration of half-maximal effect; % is set by controls: 0 for no effect and ±100 for the full control effect; nearly all actives have a fitted effect of over 65% in size
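TGF-beta reporter screen: HEPG2 CAGA-GFP, 1% FBS, 500 pg/mL TGF-beta final, 18 h; per-cell GFP summed per well; curves fitted and categorized by class.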
HepG2 tox-1 – qHTS for Inhibitors of TGF-b: Cytotox Counterscreen; Potency, µM (doses to about 46.1 µM), inactives show at the top dose activity change, negative = cytotoxicity, hits mostly cytotoxic; hit rate 0.76% among 410,000; HepG2 CAGA-GFP viability, ATP luminescence, 18 h; AID 588856, 2011; note: potency is the fitted concentration of half-maximal effect
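CellTiter-Glo luminescence gave cytotoxicity after 18 hours at 37 degrees C. The cells were HepG2 CAGA-GFP in 1% FBS DMEM, stimulated with 500 pg/mL TGF-beta after compound addition. %Activity was normalised to no-cell wells (complete cell-killing) and DMSO (no toxicity), and curves were fitted and classified.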
TDP1 block – qHTS Assay for Inhibitors of Tyrosyl-DNA Phosphodiesterase (TDP1). Potency, µM (highest dose often 130 µM), without a hit: at the highest dose activity change, negative = inhibition, usual class: inhibitors. hit rate 0.28% among 350,000. recombinant TDP1, AlphaScreen DNA substrate cleavage. AID 485290, 2010. Tyrosyl-DNA phosphodiesterase 1 (Homo sapiens), Q9NUW8; note: potency is the fitted concentration of half-maximal effect; % is set by controls: 0 for no effect and ±100 for the full control effect; nearly all actives have a fitted effect of over 40% in size
Target sequence (Q9NUW8 whole entry, looked up): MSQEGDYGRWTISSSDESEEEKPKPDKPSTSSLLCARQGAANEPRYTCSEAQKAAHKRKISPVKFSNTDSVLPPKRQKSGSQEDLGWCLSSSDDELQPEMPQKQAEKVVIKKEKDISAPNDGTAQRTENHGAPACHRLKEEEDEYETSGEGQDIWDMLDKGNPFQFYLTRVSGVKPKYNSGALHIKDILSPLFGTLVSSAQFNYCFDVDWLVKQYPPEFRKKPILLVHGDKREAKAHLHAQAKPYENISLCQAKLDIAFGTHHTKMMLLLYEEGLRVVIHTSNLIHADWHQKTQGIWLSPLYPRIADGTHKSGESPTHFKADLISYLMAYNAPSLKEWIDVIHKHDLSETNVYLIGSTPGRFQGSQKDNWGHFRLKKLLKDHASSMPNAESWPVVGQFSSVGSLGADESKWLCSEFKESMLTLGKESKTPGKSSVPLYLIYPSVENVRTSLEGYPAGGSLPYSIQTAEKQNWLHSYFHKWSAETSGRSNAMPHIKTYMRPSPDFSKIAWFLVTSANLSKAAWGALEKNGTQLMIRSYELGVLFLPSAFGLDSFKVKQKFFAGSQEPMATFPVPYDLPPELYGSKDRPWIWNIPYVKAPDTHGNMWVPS
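Steps: enzyme plus compound, 15 min RT; add biotin/phosphotyrosine-FITC oligonucleotide (15 nM final), react 5 min; add donor/acceptor beads (10 ug/ml final), 10 min; read AlphaScreen. Tdp1 at 1 nM final.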
TGFb confirm – qHTS for Inhibitors of TGF-b: Confirmation of Cherry Picks. shares compounds with TGFb SMAD3 inh. HepG2 CAGA-GFP TGF-b reporter, GFP fluorescence, 18 h; cells stimulated with TGF-beta, 500 pg/mL. Potency, µM (titrated, usually from 46.1 µM), for the others: top-dose activity, negative = inhibition, actives largely listed as inhibitors. hit rate 63% among 1,600. AID 720534, 2013; note: potency is the fitted concentration of half-maximal effect; % is set by controls: 0 for no effect and ±100 for the full control effect; nearly all actives have a fitted effect of over 65% in size
HepG2 tox-2 – qHTS for Inhibitors of TGF-b: Cytotox Counterscreen for Cherry Picks | hit rate 27% among 1,600 | shares compounds with TGFb SMAD3 inh | Potency, µM (series often up to 46.1 µM), for inactives: top-dose activity, negative = cytotoxicity, most hits filed as inhibitors | HepG2 CAGA-GFP viability, ATP luminescence, 18 h; cells stimulated with TGF-beta, 500 pg/mL; note: potency is the fitted concentration of half-maximal effect; % is set by controls: 0 for no effect and ±100 for the full control effect; nearly all actives have a fitted effect of over 70% in size
TGFb CCL64 inh – qHTS for Inhibitors of TGF-b: CCL64 Cells Orthogonal Assay for Cherry Picks | AID 720536, 2013 | Potency, µM (doses to about 46.1 µM), for inactives: at the highest dose activity, negative = inhibition, most hits filed as inhibitors | shares compounds with TGFb SMAD3 inh | hit rate 41% among 1,600 | CCL64 CAGA-GFP reporter, TGF-b stimulated, GFP fluorescence, 18 h; note: potency is the fitted concentration of half-maximal effect; nearly all actives have a fitted effect of over 65% in size
TGFb COP inh – qHTS for Inhibitors of TGF-b: Hit Validation in HepG2 Cells using COP promoter. shares compounds with TGFb SMAD3 inh. Potency, µM (series often up to 46.1 µM), for inactives: at the top dose activity, negative = inhibition, usual class: inhibitors. hit rate 3% among 1,600. HepG2 COP-GFP TGF-b reporter, GFP fluorescence, 18 h; cells stimulated by added recombinant TGF-beta; note: potency is the fitted concentration of half-maximal effect; nearly all actives have a fitted effect of over 70% in size
Active calls of the source: *; ! = not confirmed by another sample. Unless noted, calls come from the whole dose curve; as a rule, active = well fitted curve in the direction sought with a large enough effect; inconclusive = small, poorly fitted or top-dose-only effect, or another doubt; inactive = no such curve, though single readings can be large; an effect the other way counts as inactive or inconclusive.

What do the screens show for `CCC(C(=O)O/N=C(\N)c1ccccc1)c1ccccc1` (centres undefined)?
IL1B secr inh: -8; DT40 TDP1 CPT: -15%; DT40 TDP1 no CPT: -26%; TGFb SMAD3 inh: 9%; HepG2 tox-1: -15%; TDP1 block: 0%

What do the screens show for `COc1cccc(C2c3cc4c(cc3OC(NNC(N)=O)C2C)OCO4)c1O` (centres undefined)?
IL1B secr inh: 33; DT40 TDP1 CPT: 4.6µM*; DT40 TDP1 no CPT: 4.1µM*; TGFb SMAD3 inh: 10µM*; HepG2 tox-1: 3%; TGFb confirm: 8.2µM*; HepG2 tox-2: -19%; TGFb CCL64 inh: inconclusive; TGFb COP inh: -15%

Results for O=C(COC(=O)c1c2c(nc3ccccc13)/C(=C\c1cccs1)CCC2)Nc1ccccc1 ?
IL1B secr inh: -55*; DT40 TDP1 CPT: 21µM*; DT40 TDP1 no CPT: 9.2µM*; TGFb SMAD3 inh: 11µM*; HepG2 tox-1: -4%; TDP1 block: 2%; TGFb confirm: inconclusive; HepG2 tox-2: inconclusive; TGFb CCL64 inh: inconclusive; TGFb COP inh: 39%

How did COCCCN1C(=O)c2ccccc2CC1(C)C(=O)NC1CCCCC1 (centres undefined) do in these assays?
DT40 TDP1 CPT: 2%; DT40 TDP1 no CPT: -9%; HepG2 tox-1: 10%; TDP1 block: -3%

Results for O=C(Nc1cccc(S(=O)(=O)Nc2ccccc2Cl)c1)c1ccc(Cl)nc1 ?
IL1B secr inh: 7; DT40 TDP1 CPT: 12µM*; DT40 TDP1 no CPT: 15µM*; TGFb SMAD3 inh: 13µM*; HepG2 tox-1: -29%; TDP1 block: 4%; TGFb confirm: 8.2µM*; HepG2 tox-2: -15%; TGFb CCL64 inh: -2%; TGFb COP inh: 10%

What do the screens show for `COc1cc(C(=O)N/N=C(\C)c2ccccn2)cc(OC)c1OC`?
IL1B secr inh: 32; DT40 TDP1 CPT: 12µM*; DT40 TDP1 no CPT: 8.2µM*; TGFb SMAD3 inh: 1.3µM*; HepG2 tox-1: -2%; TDP1 block: 7%; TGFb confirm: 7.3µM*; HepG2 tox-2: -17%; TGFb CCL64 inh: 3.7µM*; TGFb COP inh: -11%

How did Oc1ccc(C=Nc2ccccc2-c2nc3ccccc3[nH]2)c(O)c1 do in these assays?
IL1B secr inh: -20; DT40 TDP1 CPT: -19%; DT40 TDP1 no CPT: -1%; TGFb SMAD3 inh: 8%; HepG2 tox-1: -2%; TDP1 block: 6%

How did CCN(CC)S(=O)(=O)c1ccc2oc(SCC(=O)Nc3cc(C)on3)nc2c1 do in these assays?
IL1B secr inh: -14; DT40 TDP1 CPT: 0.65µM*; DT40 TDP1 no CPT: 0.73µM*; TGFb SMAD3 inh: 10µM*; HepG2 tox-1: -14%; TDP1 block: 3%; TGFb confirm: inconclusive; HepG2 tox-2: inconclusive; TGFb CCL64 inh: -26%; TGFb COP inh: 17%

Results for COc1cc(/C=C(/C(=O)c2cccs2)c2nc3ccccc3[nH]2)ccc1O ?
IL1B secr inh: -106*; DT40 TDP1 CPT: inconclusive; DT40 TDP1 no CPT: 18µM*; TGFb SMAD3 inh: 16µM*; HepG2 tox-1: -22%; TDP1 block: -3%; TGFb confirm: 7.3µM*; HepG2 tox-2: 13µM*; TGFb CCL64 inh: 13µM*; TGFb COP inh: 71%

How did CC(=O)c1c(C)oc2ccc(N(C(=O)Oc3ccccc3)S(=O)(=O)c3ccc(Cl)cc3)cc12 do in these assays?
DT40 TDP1 CPT: -2%; DT40 TDP1 no CPT: -10%; TGFb SMAD3 inh: -3%; HepG2 tox-1: -13%

What do the screens show for `O=C(Nc1nc2cc3c(cc2s1)OCCO3)c1ccc([N+](=O)[O-])o1`?
IL1B secr inh: -86*; DT40 TDP1 CPT: 8.2µM*; DT40 TDP1 no CPT: 10µM*; TGFb SMAD3 inh: inconclusive; HepG2 tox-1: -16%; TDP1 block: -7%; TGFb confirm: 0.82µM*; HepG2 tox-2: 4.1µM*; TGFb CCL64 inh: inconclusive; TGFb COP inh: 24%

How did CC1Cc2cc(S(=O)(=O)NCCC(=O)N(C)Cc3ccccc3)ccc2N1C(=O)C1CC1 (centres undefined) do in these assays?
IL1B secr inh: -8; DT40 TDP1 CPT: inconclusive; DT40 TDP1 no CPT: inconclusive; TGFb SMAD3 inh: -5%; HepG2 tox-1: -19%; TDP1 block: 3%

Results for COc1cccc(CNC(=O)CN(C)S(=O)(=O)c2ccc3[nH]c4c(c3c2)CCCC4)c1 ?
DT40 TDP1 CPT: inconclusive; DT40 TDP1 no CPT: inconclusive; TGFb SMAD3 inh: inconclusive; HepG2 tox-1: -39%; TDP1 block: 5%
